# High-throughput results (PubChem BioAssay)
# Many of the other results were omitted from the sample, so hits are more common in it than they were.
# Glyco luc inh – N-linked glycosylation inhibition | D54 ERlucT glycosylation luciferase reporter, 24 h; percent of 100 nM tunicamycin response | reporter increase, % at 12.5 µM | AID 588692 | 0.23% of 360,000 active;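 active = mean luciferase reporter signal, scaled so untreated is 0 and the glycosylation-blocking control 100, at or above a set limit in every replicate; inconclusive = mean reaches the limit but not every replicate does; inactive = mean below the limit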;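 note: luciferase carries N-glycosylation sites so blocking glycosylation raises the light; 0% = median of neutral control wells and 100% = median of 100 nM tunicamycin wells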
# DENV2 CPE – DENV2-induced cell death inhibition | 1.7% of 350,000 active | CPE inhibition, % at 9.99 µM | AID 651640 | DENV2-infected cells, cytopathic effect rescue, plate reader; in the data active = CPE inhibition above about 20%, passing the limit was not always enough; inconclusive = no clear call, values can overlap the other calls; tested in BHK-21 cells;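 note: 0% = median of neutral control wells and 100% = median of positive control wells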
# Rtt109 Vps75 – inhibitors of Candida albicans Rtt109/Vps75 histone acetyltransferase; Q5AAJ8; purified Rtt109/Vps75, ThioGlo CoA-SH fluorescence, 4 h; inhibition, % at 34.9 µM; 0.16% of 330,000 active;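 active = inhibition of at least 50% in every replicate; inconclusive = best replicate reaches 50% inhibition but some replicates fall short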
# Target sequence (Q5AAJ8 whole entry, looked up): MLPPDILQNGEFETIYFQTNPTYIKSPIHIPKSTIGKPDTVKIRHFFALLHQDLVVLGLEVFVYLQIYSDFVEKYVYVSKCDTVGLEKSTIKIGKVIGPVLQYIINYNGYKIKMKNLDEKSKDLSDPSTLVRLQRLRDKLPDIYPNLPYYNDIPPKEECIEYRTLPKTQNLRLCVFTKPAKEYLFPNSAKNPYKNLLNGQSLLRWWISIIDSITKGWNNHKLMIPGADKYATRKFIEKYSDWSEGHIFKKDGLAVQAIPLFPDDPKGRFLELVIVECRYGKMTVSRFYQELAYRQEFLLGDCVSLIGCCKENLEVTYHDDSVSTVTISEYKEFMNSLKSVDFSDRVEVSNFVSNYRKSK
# PglD DTNB – PglD (C. jejuni) enzyme inhibition | purified PglD enzyme, DTNB colorimetric CoA detection | inhibition, % at 12.5 µM | 0.098% of 360,000 active | AID 602405; in the data active = inhibition above about 16%, passing the limit was not always enough; inconclusive = no clear call, values can overlap the other calls
# * = called active by the depositor; ? = inconclusive; · = no result given; ! = a repeat was not active.
SMILES,Glyco luc inh,DENV2 CPE,Rtt109 Vps75,PglD DTNB
C[C@H]1CN([C@@H](C)CO)C(=O)Cc2cc(NC(=O)Nc3ccc(F)cc3)ccc2O[C@H]1CN(C)S(=O)(=O)c1ccc(Cl)cc1,·,43.3*,·,-0.8
O=C(NCc1ccco1)C1(S(=O)(=O)c2ccccc2)CC=CC1,2.1,40.6*,9.4,-0.3
CN1CCN(c2nc3c(c(=O)[nH]c(=O)n3C)n2Cc2ccc(Cl)cc2)CC1,3.4,-6.0,66.6*,-1.1
O=C(CN(C(=O)CNC(=O)c1cccs1)c1ccc(F)cc1)NC1CCCC1,-1.2,?,-1.1,2.6
CCC(=O)N1[C@H](C(=O)OC)[C@@H](CO)[C@@H]2Cn3c(ccc(/C=C/c4ccccc4)c3=O)[C@@H]21,·,-3.2,·,3.1
O=C(CCc1nnc(Cc2c[nH]c3ccccc23)o1)NCCC1CCCCO1 (stereo not drawn),0.4,54.2*,·,2.9
COCC(=O)Nc1ccc2c(c1)[C@@H]1C[C@H](CC(=O)N(C)C)O[C@@H](CO)[C@@H]1O2,·,30.5*,·,-0.3
CN(C)CC#Cc1ccc([C@H]2[C@@H](CO)N(C(=O)C3CC3)[C@H]2C#N)cc1,·,32.5*,·,-0.2
O=C([C@H]1[C@H](CO)[C@H]2Cn3c(ccc(C4=CCCC4)c3=O)[C@@H]1N2Cc1nccs1)N1CCCCC1,·,17.7,·,-2.0
Cc1ccc(S(=O)(=O)N(C)C[C@@H]2Oc3ccc(NC(=O)Nc4ccc(C(F)(F)F)cc4)cc3C(=O)N([C@H](C)CO)C[C@H]2C)cc1,·,-9.1,·,-1.3
Cc1cc(Cl)c(OCCCNC2CCCC2)c(Br)c1,2.2,27.2*,5.4,-7.8
COc1ccc(CN(C)C[C@H]2Oc3c(NC(=O)NC(C)C)cccc3C(=O)N([C@@H](C)CO)C[C@@H]2C)cc1,·,-4.6,·,14.4
CC(C)NC(=O)N[C@@H]1CC[C@H](CCNS(=O)(=O)c2ccc(F)cc2)O[C@H]1CO,·,?,·,-1.6
O=C(Nc1ccc(F)cc1)Nn1cnnc1,-0.6,5.2,-2.2,1.2
O=C(c1ccc(F)cc1)N1CCC(C(=O)N2CCCc3ccccc32)CC1,-0.7,31.1*,·,-6.3
O=C(CSc1nnc(Cc2cccs2)n1C1CCCCC1)N1CCN(C(=O)c2ccco2)CC1,-0.3,·,50.8*,-0.8
O=c1[nH]c(=S)[nH]c2c1C(c1ccc(Cl)cc1)OC(CCc1ccccc1)C2 (stereo not drawn),2.9,100.9*,·,-1.6
O=C(O)c1ccccc1OC(C(=O)Nc1cc(Cl)cc(Cl)c1)c1ccccc1 (stereo not drawn),29.4*,11.7,-2.8,0.7
CCN(CC)CCN1C(=O)c2cccc3cc(N)cc(c23)C1=O,59.6*,1.1,5.0,1.9
COc1ccccc1NC(=O)N[C@@H]1CC[C@@H](CC(=O)NCc2ccc(Cl)c(Cl)c2)O[C@H]1CO,·,-1.4,·,-0.4
COc1ccc(C(=O)c2sc(Nc3ccccc3)nc2N)cc1,24.9,4.9,3.2,0.4
Cc1ccc(-c2nc(Nc3cccc(O)c3)c3ccccc3n2)cc1,2.9,-1.6,-1.4,0.2
COc1ccc(-c2ccc([C@@H]3[C@H](CO)N4CCCCN(C(=O)NC(C)C)C[C@@H]34)cc2)cc1,·,63.9*,·,-1.5
C/C=C/c1ccc([C@H]2[C@@H](CO)N3C(=O)CN(S(=O)(=O)c4cccc(F)c4)C[C@@H]23)cc1,·,43.1*,·,·
C[C@@H]1CN([C@@H](C)CO)C(=O)c2cc(-c3cccc(F)c3)cnc2O[C@@H]1CN(C)S(=O)(=O)c1cccc(F)c1,·,1.6,·,-1.3
SMILES,Glyco luc inh,DENV2 CPE,Rtt109 Vps75,PglD DTNB
COc1ccccc1C=NN1C(=O)CSC1=S,4.2,-6.7,-4.8,·
C[C@@H]1CN([C@@H](C)CO)C(=O)c2cc(C#CC3(O)CCCC3)cnc2O[C@@H]1CN(C)C(=O)CC1CC1,·,19.2,·,-3.1
CO[C@H]1CN(C)C(=O)c2ccc(NC(=O)Nc3ccccc3F)cc2OC[C@H](C)N(C)C[C@H]1C,·,33.2*,·,4.4
Cc1cc(C)c2c(N)c(C(=O)c3ccc(Br)cc3)oc2n1,9.0,46.4*,4.7,·
COc1ccccc1C(=O)Nc1ccc2c(c1)C(=O)N(C)[C@H]1CC[C@H](CC(=O)NCCc3ccncc3)O[C@H]1CO2,·,9.1,·,-2.3
CCC(=O)Nc1cc(OC)cc(OC)c1,-0.9,4.5,-4.8,5.2
C/C=C/c1ccc(C2[C@H]3CNC[C@@H]2N3Cc2cc(OC)cc(OC)c2)cc1 (stereo partly drawn),·,-1.4,·,·
